Measurements: PubChem BioAssay (Tox21)
Several values for one entry are separate records, joined by “and”; a condition that tells them apart may be missing. Equal entries are not always repeated. Results filed as inconclusive are left out. Activity calls are given as the source filed them. Unless noted, calls come from the whole dose curve; as a rule, active = well fitted curve in the direction sought with a large enough effect in the repeat runs; inconclusive = weak or mixed curves; inactive = no such curve, though single readings can be large; an effect the other way counts as inactive or inconclusive.

How the values were obtained:
[1] = qHTS assay to identify small molecule antagonists of the glucocorticoid receptor (GR) signaling pathway - cell viability counter screen (AID 720693); note: nearly all actives have a fitted effect of over 55% in size; note: potency is the fitted concentration of half-maximal effect
[2] = qHTS assay for identifying genotoxic compounds that show differential cytotoxicity against isogenic chicken DT40 cell lines with known DNA damage response pathways - Rev3 mutant cell line (AID 743014); note: nearly all actives have a fitted effect of over 55% in size; note: potency is the fitted concentration of half-maximal effect
[3] = qHTS assay for identifying genotoxic compounds that show differential cytotoxicity against isogenic chicken DT40 cell lines with known DNA damage response pathways - Rad54/Ku70 mutant cell line (AID 743015); note: nearly all actives have a fitted effect of over 60% in size; note: potency is the fitted concentration of half-maximal effect
[4] = qHTS assay to identify small molecule antagonists of the androgen receptor (AR) signaling pathway - cell viability counter screen (AID 743033; note: nearly all actives have a fitted effect of over 45% in size; note: potency is the fitted concentration of half-maximal effect)
[5] = qHTS assay to identify small molecule antagonists of the androgen receptor (AR) signaling pathway using the MDA cell line - cell viability counter screen (AID 743041; note: nearly all actives have a fitted effect of over 45% in size; note: potency is the fitted concentration of half-maximal effect)
Summary of the method: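 R1881-driven MDA-kb2 AR-luc cells, 3,000/well, were dosed with library compounds for 16 h; cell health came from CellTiter-Fluor fluorescence in the reporter wells.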

[6] = target: Androgen receptor (Homo sapiens) (UniProt P10275); assay: qHTS assay to identify small molecule antagonists of the androgen receptor (AR) signaling pathway (AID 743035; active = well fitted inhibition curve with a large enough effect in the signal ratio in the repeat runs, not every such curve was filed as active; the % refers to the signal ratio; note: potency is the fitted concentration of half-maximal effect)
Summary of the method: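 Using qHTS, AR-UAS-bla GripTite HEK293 cells received compound, then R1881, and were cultured 16 h at 37C/5% CO2 before a 2 h room-temperature LiveBLAzer B/G FRET substrate step and fluorescence measurement.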

[7] = target: Androgen receptor (Homo sapiens) (UniProt P10275); assay: qHTS assay to identify small molecule agonists of the androgen receptor (AR) signaling pathway (AID 743036; active = well fitted activation curve with a large enough effect in the signal ratio in the repeat runs, with a control signal flat, not every such curve was filed as active; the % refers to the signal ratio)
Summary of the method: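 Agonist activity was scored by beta-lactamase reporter fluorescence in stably transfected HEK293 cells exposed to compounds for 16 h at 37C and 5% CO2. Substrate loading took 2 h at room temperature.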

[8] = target: Androgen receptor (Homo sapiens) (UniProt P10275); assay: qHTS assay to identify small molecule agonists of the androgen receptor (AR) signaling pathway using the MDA cell line (AID 743040; note: nearly all actives have a fitted effect of over 20% in size; note: potency is the fitted concentration of half-maximal effect)
Summary of the method: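 After a 5 h incubation at 37C and 0% CO2, MDA-kb2 reporter cells were dosed with compounds in DMSO and kept 16 h under the same conditions. Luciferase activity was then read as luminescence with ONE-Glo.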

[9] = target: Androgen receptor (Homo sapiens) (UniProt P10275); assay: qHTS assay to identify small molecule antagonists of the androgen receptor (AR) signaling pathway using the MDA cell line (AID 743042; note: nearly all actives have a fitted effect of over 55% in size)
Summary of the method: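 Antagonist mode: compounds plus R1881 agonist added to MDA-kb2 AR-luc cells, incubated 16 h at 37C. Luciferase reporter luminescence quantified, with multiplexed CellTiter-Fluor readout for cell viability.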

[10] = qHTS assay for identifying genotoxic compounds that show differential cytotoxicity against isogenic chicken DT40 cell lines with known DNA damage response pathways - wild type cell line (AID 743012); note: nearly all actives have a fitted effect of over 60% in size; note: potency is the fitted concentration of half-maximal effect
Summary of the method: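 Using parental DT40 (300 cells/well), compounds delivered in DMSO incubate 40 h at 37 C/5% CO2. CellTiter-Glo reagent then stands 30 min at room temperature, and luminescence gives cell viability.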

Measured: Potency

Sequence of Androgen receptor (Homo sapiens) (P10275 whole entry, looked up): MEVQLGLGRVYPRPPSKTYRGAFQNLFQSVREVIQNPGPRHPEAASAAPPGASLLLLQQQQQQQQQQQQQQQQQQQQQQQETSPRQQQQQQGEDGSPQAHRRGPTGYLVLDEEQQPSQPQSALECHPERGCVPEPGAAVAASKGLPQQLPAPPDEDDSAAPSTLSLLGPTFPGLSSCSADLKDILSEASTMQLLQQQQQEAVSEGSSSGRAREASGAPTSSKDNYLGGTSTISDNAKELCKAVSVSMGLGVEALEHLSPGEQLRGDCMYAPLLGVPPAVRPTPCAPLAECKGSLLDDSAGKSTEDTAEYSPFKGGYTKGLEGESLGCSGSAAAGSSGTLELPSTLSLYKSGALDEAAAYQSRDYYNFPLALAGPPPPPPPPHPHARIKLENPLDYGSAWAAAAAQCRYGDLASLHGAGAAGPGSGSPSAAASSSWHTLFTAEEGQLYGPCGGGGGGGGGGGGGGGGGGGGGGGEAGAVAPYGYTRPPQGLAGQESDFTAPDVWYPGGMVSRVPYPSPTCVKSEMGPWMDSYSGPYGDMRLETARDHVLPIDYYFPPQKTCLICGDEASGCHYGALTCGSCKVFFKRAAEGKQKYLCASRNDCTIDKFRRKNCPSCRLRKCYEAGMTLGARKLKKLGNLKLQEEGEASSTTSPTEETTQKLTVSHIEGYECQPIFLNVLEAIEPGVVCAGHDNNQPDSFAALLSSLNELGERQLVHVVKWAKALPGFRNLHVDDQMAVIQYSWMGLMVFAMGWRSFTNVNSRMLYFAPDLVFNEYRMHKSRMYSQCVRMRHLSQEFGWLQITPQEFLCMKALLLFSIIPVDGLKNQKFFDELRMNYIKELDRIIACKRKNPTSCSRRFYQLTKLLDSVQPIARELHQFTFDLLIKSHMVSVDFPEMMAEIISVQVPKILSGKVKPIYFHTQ

Cc1cc(Br)ccc1NC(=O)CCl
active: [1] 43.6 µM | [2] 5.45 µM | [3] 1.54 µM | [4] 24.5 µM | [5] 48.6 µM

NC[C@@H]1CC[C@@H](N)[C@@H](O[C@H]2[C@H](O)[C@@H](O[C@H]3O[C@H](CO)[C@@H](O)[C@H](N)[C@H]3O)[C@H](N)C[C@@H]2N)O1
active: [8] 29.8 µM
inactive: [1] | [2] | [3] | [6] | [7] | [5] | [9]

C[C@H]1O[C@@H](O[C@H]2CC[C@@]3(C)[C@H](CC[C@@H]4[C@@H]3C[C@@H](O)[C@]3(C)[C@@H](C5=CC(=O)OC5)CC[C@]43O)C2)C[C@H](O)[C@@H]1O[C@H]1C[C@H](O)[C@H](O[C@H]2C[C@H](O)[C@H](O[C@@H]3O[C@H](CO)[C@@H](O)[C@H](O)[C@H]3O)[C@@H](C)O2)[C@@H](C)O1
inactive: [5]
active: [1] 1.34 µM | [2] 1.33 µM | [3] 1.5 µM | [6] 1.2 µM

O=C1CCC(c2ccccc2)(C2CCN(Cc3ccccc3)CC2)C(=O)N1 (stereo unspecified)
inactive: [1] | [2] | [4] | [5]

CC(C)c1ccc2sc3ccccc3c(=O)c2c1
active: [2] 54.5 µM | [3] 54.5 µM
inactive: [1] | [5]

CN1C(=O)C[C@@H](C(=O)N[C@@H](Cc2cnc[nH]2)C(=O)N2CCC[C@H]2C(N)=O)NC1=O
inactive: [1] | [2] | [3] | [5]

OCCCNc1ccccc1
inactive: [1] | [3] | [4] | [5]

NCCO/C=C/[C@H](N)C(=O)O
inactive: [1] | [2] | [3] | [4] | [5]

COc1cc2c(c(OC)c1OC)-c1c(cc3c(c1OC)OCO3)C[C@@H](C)[C@](C)(O)C2
inactive: [1] | [2] | [4] | [5]

COc1cc([C@@H]2c3cc4c(cc3[C@@H](O[C@@H]3O[C@@H]5CO[C@@H](C)O[C@H]5[C@H](O)[C@H]3O)[C@H]3COC(=O)[C@H]23)OCO4)cc(OC)c1O
active: [2] 473 nM and 107 nM | [3] 53.1 nM and 15.2 nM
inactive: [1] | [5]

O=C(O)c1cc2cc(Cc3cccnc3)ccc2o1
inactive: [1] | [2] | [3] | [5]

NC(=O)c1cc[n+](CC2=C(C(=O)O)N3C(=O)[C@@H](NC(=O)C(c4ccccc4)S(=O)(=O)[O-])[C@H]3SC2)cc1 (stereo partly specified)
inactive: [1] | [2] | [6] | [8] | [5] | [9]

COC1[C@@H](O[C@@H]2O[C@H](C)[C@@H](O[C@H]3C[C@@](C)(O)[C@H](OC(=O)CC(C)C)[C@H](C)O3)[C@H](N(C)C)[C@H]2O)[C@@H](CC=O)C[C@@H](C)[C@@H](O)/C=C/C=C/C[C@@H](C)OC(=O)C[C@H]1OC(C)=O (stereo partly specified)
inactive: [1] | [2] | [3] | [5]

CCC(O)c1ccccc1 (stereo unspecified)
inactive: [1] | [2] | [3] | [5]

C[S+](C)CCC(N)C(=O)O (stereo unspecified)
inactive: [1] | [3] | [4] | [5]

CC/C=C\C/C=C\C/C=C\C/C=C\C/C=C\CCCC(=O)O
inactive: [1] | [2] | [3] | [4] | [5]

CCCCC[C@H](O)/C=C/[C@@H]1[C@@H](C/C=C\CCCC(=O)O)[C@@H](O)C[C@H]1O
inactive: [1] | [2] | [3] | [4] | [5]

Nc1nc(/C(=C/CC(=O)O)C(=O)N[C@@H]2C(=O)N3C(C(=O)O)=CCS[C@H]23)cs1
inactive: [1] | [2] | [3] | [4] | [5]

CC12CCC(C1)C(C)(C)C2=O (stereo unspecified)
inactive: [1] | [2] | [3] | [6] | [7] | [8] | [5] | [9]

N[C@H](C(=O)O)[C@@H]1CC(Cl)=NO1
inactive: [5]
active: [2] 2.66 µM | [3] 2.98 µM

O=S(=O)(O)CC(S)CS (stereo unspecified)
active: [3] 3.76 µM
inactive: [1] | [6] | [8] | [5] | [9]

NCc1cccc(C2CCN(C(=O)c3ccc(C#Cc4ccccc4F)o3)CC2)c1
active: [10] 17.2 µM | [2] 30.6 µM | [3] 17.2 µM | [4] 21.9 µM
inactive: [8]

CCCCCCCCCCCCCCCCC(C(=O)O)C(O)(CC(=O)O)C(=O)O (stereo unspecified)
inactive: [10] | [2] | [3] | [4] | [8] | [5] | [9]

CCCCC/C=C\C=C\C(=O)OCC
active: [10] 12.7 µM | [2] 16 µM | [3] 12.7 µM

CC(Cc1ccc(O)c(O)c1)C(C)Cc1ccc(O)c(O)c1 (stereo unspecified)
inactive: [4] | [5]
active: [10] 13.7 µM | [2] 30.6 µM | [3] 15.4 µM
